Structures are written as SMILES. Where “and” joins values, the source holds several entries; their conditions need not be identical. Equal values may be shown once.

The target of one assay is Casein kinase I isoform delta (Homo sapiens) (UniProt P48730). The settings on record: Compound concentration 20.0 uM, Protein concentration 2.0 uM, Result type QC Liability.
Casein kinase I isoform delta (Homo sapiens), sequence (P48730 whole entry, looked up, canonical isoform): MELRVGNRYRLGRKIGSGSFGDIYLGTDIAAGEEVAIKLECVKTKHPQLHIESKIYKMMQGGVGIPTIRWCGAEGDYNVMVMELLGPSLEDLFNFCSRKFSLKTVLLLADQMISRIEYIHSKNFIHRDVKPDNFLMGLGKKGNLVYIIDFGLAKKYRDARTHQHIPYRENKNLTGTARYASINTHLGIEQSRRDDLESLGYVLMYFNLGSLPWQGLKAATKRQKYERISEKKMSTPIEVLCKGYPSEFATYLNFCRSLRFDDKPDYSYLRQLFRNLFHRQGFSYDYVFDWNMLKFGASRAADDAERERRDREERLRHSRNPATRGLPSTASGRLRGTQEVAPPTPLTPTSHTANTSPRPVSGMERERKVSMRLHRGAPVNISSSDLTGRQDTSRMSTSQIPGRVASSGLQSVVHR
For orientation: ΔTm means the change in melting temperature against a reference sample. Turning to `COc1ccc(COc2ccc(Cc3cnc(N)nc3N)cc2OC)cc1`, the ΔTm was -0.66 °C. In the case of `O=C1NC(=NCc2cccs2)SC1=Cc1ccc2ncccc2c1`, the ΔTm came out at 0.75 °C.

Turning to `COc1ccc(F)c(F)c1C(=O)c1cnc(NC2CCN(S(C)(=O)=O)CC2)nc1N`, the ΔTm stood at 0.3 °C. Consider `COc1cc2nc([C@@H]3CCCS(=O)(=O)C3)n(C)c2cc1NC(=O)c1cccc(C(C)(F)F)n1`, for which the ΔTm amounted to 0.86 °C. The same measure, in the same setting: for `O=C(Nc1ccc(OC(F)(F)Cl)cc1)c1cnc(N2CC[C@@H](O)C2)c(-c2cc[nH]n2)c1` the value was 0.99 °C. For `CC1(C)C(=O)N([C@H]2CCc3c(O)cccc32)c2nc(Nc3cccc(CN4CCCC4)c3)ncc21`, the ΔTm was 2.09 °C. The same measure, in the same setting: for `CC(C)(C)c1cnc(CSc2cnc(NC(=O)C3CCN(CC(=O)NCCOCCOCCOCCNc4cccc5c4C(=O)N(C4CCC(=O)NC4=O)C5=O)CC3)s2)o1` (centres undefined) the value was 0 °C.

Consider `COc1cc(N(C)c2ccnc3ccc(C(F)(F)F)cc23)cc(OC)c1OC`, for which the ΔTm was determined as 1.1 °C. Still for that read-out and setting: the figure for `Cn1cnc(Cn2ccc3ccc(CNCc4[nH]c5ccccc5c4[C@@H]4NC(=O)c5ccc(O)cc54)cc32)c1` is 0.29 °C. For `CN(C)CC#Cc1ccc2[nH]c3c(c2c1)-c1nc(N)ncc1CCC3`, the ΔTm worked out at 3.05 °C. Still for that read-out and setting: for `Cc1ccc(-n2nc(C(C)(C)C)cc2NC(=O)Nc2ccc(OCCN3CCOCC3)c3ccccc23)cc1` the value was 3.31 °C and 1.35 °C; for `NS(=O)(=O)c1ccc(Nc2nc(OCC3CCCCC3)c3nc[nH]c3n2)cc1`, 0.51 °C; for `C[C@@H]1Cc2c([nH]c3ccccc23)[C@@H](c2c(F)cc(/C=C/C(=O)O)cc2F)N1CC(C)(C)F`, 0.64 °C. Still for that read-out and setting: the figure for `Cc1cccc(-c2[nH]c(CNc3ccccc3F)nc2-c2ccc3ncnn3c2)n1` is 1.1 °C; for `CCN1CCN(Cc2ccc(C(=O)Nc3ccc(C)c(Oc4ccc5c(c4)CC(=O)N5)c3)cc2C(F)(F)F)CC1` it is 0.95 °C; for `CC(=O)Nc1nc(CN2CCC[C@H](Cc3cc(C)nc(C)c3)C2)cs1` it is 0.1 °C.

With `Nc1ncnc2[nH]c(-c3ccccc3)nc12`, the ΔTm turned out to be 0.73 °C. Same read-out and setting: for `CNc1nc(Nc2ccc(C(=O)N3CCOCC3)cc2OC)ncc1Cl` the value was -0.01 °C; for `COCCNC1CCC(Nc2cc(-c3csc(NCC4(C#N)CCOCC4)n3)c(Cl)cn2)CC1` (centres undefined), 2.18 °C; for `CNC(=O)c1c(F)cccc1Nc1nc(Nc2cc3c(cc2OC)CCN3C(=O)CN(C)C)nc2[nH]ccc12`, 1.14 °C. As for `CCc1nc(-c2cccc(C)c2)c(-c2ccnc(NC(=O)c3ccccc3)c2)s1`, the ΔTm came to 4.93 °C. Same read-out and setting: for `c1ccc(C(OC2CCN(CCCc3nnn[nH]3)CC2)c2ccccc2)cc1` the value was -0.14 °C; for `CC(C=CC1=C(C)CCCC1(C)C)=CC=CC(C)=CC(=O)O`, 0.93 °C; for `COc1nc2ccc([C@@](O)(c3ccccc3)C3CCN(C(C)=O)CC3)cc2c(Cl)c1Cc1ccc(-n2cccn2)cc1`, -0.56 °C. Still for that read-out and setting: for `CC(=O)Oc1ccc2c(c1)[C@@]1(C)CCC[C@](C)(C(=O)OC(=O)[C@@]3(C)CCC[C@]4(C)c5cc(OC(C)=O)ccc5CC[C@@H]34)[C@@H]1CC2` the value was 0.28 °C; for `COc1ccc(N(C(=O)Nc2c(C)cccc2C)c2cc(Nc3ccc(N4CCN(C)CC4)cc3)ncn2)c(OC)c1`, 2.65 °C; for `CCOC(=O)C1Cc2ccccc2CN1C(=O)c1ccc(SC)s1` (centres undefined), 0.34 °C. Still for that read-out and setting: for `CC(C)(C)c1cnc(CSc2cnc(NC(=O)C3CCNCC3)s2)o1` the value was 1.29 °C; for `COc1cc(-c2cn(C)c(=O)c3cnccc23)c(OC)cc1CN(C)C`, 0.06 °C. On to `CCN1CCN(Cc2ccc(Nc3ncc(F)c(-c4cc(F)c5nc(C)n(C(C)C)c5c4)n3)nc2)CC1`, for which the ΔTm came out at 4.97 °C. On the same count and under the same terms, the figure for `CCc1cnn2c(NCc3ccc[n+]([O-])c3)cc(N3CCCCC3CCO)nc12` (centres undefined) is 1.31 °C. On the same count and under the same terms, for `Cn1cc(-n2cnc3c(NCc4nc5cc(Cl)c(Cl)cc5[nH]4)nc(N4CCOCC4)nc32)cn1` the value was -0.03 °C; for `O=C(NC1CCNCC1)c1n[nH]cc1NC(=O)c1c(Cl)cccc1Cl`, 0.04 °C. The same measure, in the same setting: for `COc1cc2ncnc(Nc3cccc(O)c3)c2cc1OC` the value was 2.54 °C; for `CC(C)C(=O)N[C@@H]1CCN(C(=O)Nc2nc3c(s2)-c2nc(-c4ccccc4Cl)ncc2CC3)C1`, 2.85 °C; for `O=S(=O)(Nc1ccc(C(O)(C(F)(F)F)C(F)(F)F)cc1)c1cccs1`, 0.38 °C.

With `CCN(C(=O)c1cc(F)ccc1Oc1cncnc1N1CC2(CCN(C[C@H]3CC[C@H](NS(=O)(=O)CC)CC3)CC2)C1)C(C)C`, the ΔTm is -0.25 °C. The same measure, in the same setting: for `Cc1cccc(-c2nn3c(c2-c2ccnc4ccc(C(N)=O)cc24)CCC3)n1` the value was 3.53 °C; for `C[C@H](CCC(=O)O)[C@H]1CC[C@H]2[C@@H]3CC[C@@H]4C[C@H](O)CC[C@]4(C)[C@H]3C[C@H](O)[C@]12C`, 0.54 °C.

The target of the next assay is Glycogen synthase kinase-3 beta (Homo sapiens) (UniProt P49841). The note with it: Compound concentration 20.0 uM, Protein concentration 2.0 uM, Result type QC Liability.
Glycogen synthase kinase-3 beta (Homo sapiens), sequence (P49841 whole entry, looked up): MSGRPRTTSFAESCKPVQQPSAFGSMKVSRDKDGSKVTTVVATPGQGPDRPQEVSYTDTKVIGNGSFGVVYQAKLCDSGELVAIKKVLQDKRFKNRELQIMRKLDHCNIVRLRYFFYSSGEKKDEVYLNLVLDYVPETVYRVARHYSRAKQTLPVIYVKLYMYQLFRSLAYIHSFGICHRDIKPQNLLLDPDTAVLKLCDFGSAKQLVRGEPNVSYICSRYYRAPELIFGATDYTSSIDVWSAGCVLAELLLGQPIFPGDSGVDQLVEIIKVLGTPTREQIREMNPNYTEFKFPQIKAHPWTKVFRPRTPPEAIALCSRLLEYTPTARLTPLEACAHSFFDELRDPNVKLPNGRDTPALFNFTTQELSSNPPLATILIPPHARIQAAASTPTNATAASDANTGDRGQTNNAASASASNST
`COc1ccc(COc2ccc(Cc3cnc(N)nc3N)cc2OC)cc1`: the ΔTm was -0.98 °C. On the same count and under the same terms, for `O=C1NC(=NCc2cccs2)SC1=Cc1ccc2ncccc2c1` the value was 3.78 °C; for `COc1ccc(F)c(F)c1C(=O)c1cnc(NC2CCN(S(C)(=O)=O)CC2)nc1N`, 7.07 °C. On the same count and under the same terms, the figure for `COc1cc2nc([C@@H]3CCCS(=O)(=O)C3)n(C)c2cc1NC(=O)c1cccc(C(C)(F)F)n1` is -1.39 °C; for `O=C(Nc1ccc(OC(F)(F)Cl)cc1)c1cnc(N2CC[C@@H](O)C2)c(-c2cc[nH]n2)c1` it is 0 °C; for `CC1(C)C(=O)N([C@H]2CCc3c(O)cccc32)c2nc(Nc3cccc(CN4CCCC4)c3)ncc21` it is 6.72 °C. The same measure, in the same setting: for `CC(C)(C)c1cnc(CSc2cnc(NC(=O)C3CCN(CC(=O)NCCOCCOCCOCCNc4cccc5c4C(=O)N(C4CCC(=O)NC4=O)C5=O)CC3)s2)o1` (centres undefined) the value was 10.8 °C; for `COc1cc(N(C)c2ccnc3ccc(C(F)(F)F)cc23)cc(OC)c1OC`, -0.36 °C; for `Cn1cnc(Cn2ccc3ccc(CNCc4[nH]c5ccccc5c4[C@@H]4NC(=O)c5ccc(O)cc54)cc32)c1`, -0.16 °C. As for `CN(C)CC#Cc1ccc2[nH]c3c(c2c1)-c1nc(N)ncc1CCC3`, the ΔTm came to 0.06 °C. As to `Cc1ccc(-n2nc(C(C)(C)C)cc2NC(=O)Nc2ccc(OCCN3CCOCC3)c3ccccc23)cc1`, the ΔTm is 3.17 °C and 2.68 °C. Same read-out and setting: for `NS(=O)(=O)c1ccc(Nc2nc(OCC3CCCCC3)c3nc[nH]c3n2)cc1` the value was 5.83 °C. The same measure, in the same setting: for `C[C@@H]1Cc2c([nH]c3ccccc23)[C@@H](c2c(F)cc(/C=C/C(=O)O)cc2F)N1CC(C)(C)F` the value was 0 °C; for `Cc1cccc(-c2[nH]c(CNc3ccccc3F)nc2-c2ccc3ncnn3c2)n1`, -0.02 °C. Same read-out and setting: for `CCN1CCN(Cc2ccc(C(=O)Nc3ccc(C)c(Oc4ccc5c(c4)CC(=O)N5)c3)cc2C(F)(F)F)CC1` the value was 0.8 °C; for `CC(=O)Nc1nc(CN2CCC[C@H](Cc3cc(C)nc(C)c3)C2)cs1`, -0.34 °C; for `Nc1ncnc2[nH]c(-c3ccccc3)nc12`, 1.04 °C. Consider `CNc1nc(Nc2ccc(C(=O)N3CCOCC3)cc2OC)ncc1Cl`, for which the ΔTm was -0.95 °C. On the same count and under the same terms, the figure for `COCCNC1CCC(Nc2cc(-c3csc(NCC4(C#N)CCOCC4)n3)c(Cl)cn2)CC1` (centres undefined) is 6.51 °C; for `CNC(=O)c1c(F)cccc1Nc1nc(Nc2cc3c(cc2OC)CCN3C(=O)CN(C)C)nc2[nH]ccc12` it is -0.64 °C; for `CCc1nc(-c2cccc(C)c2)c(-c2ccnc(NC(=O)c3ccccc3)c2)s1` it is -1.07 °C.

Turning to `c1ccc(C(OC2CCN(CCCc3nnn[nH]3)CC2)c2ccccc2)cc1`, the ΔTm came out at 0.65 °C.

Turning to `CC(C=CC1=C(C)CCCC1(C)C)=CC=CC(C)=CC(=O)O`, the ΔTm is -0.56 °C. Consider `COc1nc2ccc([C@@](O)(c3ccccc3)C3CCN(C(C)=O)CC3)cc2c(Cl)c1Cc1ccc(-n2cccn2)cc1`, for which the ΔTm was -3.26 °C. The same measure, in the same setting: for `CC(=O)Oc1ccc2c(c1)[C@@]1(C)CCC[C@](C)(C(=O)OC(=O)[C@@]3(C)CCC[C@]4(C)c5cc(OC(C)=O)ccc5CC[C@@H]34)[C@@H]1CC2` the value was -0.85 °C; for `COc1ccc(N(C(=O)Nc2c(C)cccc2C)c2cc(Nc3ccc(N4CCN(C)CC4)cc3)ncn2)c(OC)c1`, 3.75 °C. Still for that read-out and setting: the figure for `CCOC(=O)C1Cc2ccccc2CN1C(=O)c1ccc(SC)s1` (centres undefined) is -1.03 °C. As for `CC(C)(C)c1cnc(CSc2cnc(NC(=O)C3CCNCC3)s2)o1`, the ΔTm is 8.72 °C.

Take `COc1cc(-c2cn(C)c(=O)c3cnccc23)c(OC)cc1CN(C)C`: the ΔTm worked out at 0.1 °C. The same measure, in the same setting: the figure for `CCN1CCN(Cc2ccc(Nc3ncc(F)c(-c4cc(F)c5nc(C)n(C(C)C)c5c4)n3)nc2)CC1` is 11.1 °C; for `CCc1cnn2c(NCc3ccc[n+]([O-])c3)cc(N3CCCCC3CCO)nc12` (centres undefined) it is 7.6 °C; for `Cn1cc(-n2cnc3c(NCc4nc5cc(Cl)c(Cl)cc5[nH]4)nc(N4CCOCC4)nc32)cn1` it is 2.12 °C.

`O=C(NC1CCNCC1)c1n[nH]cc1NC(=O)c1c(Cl)cccc1Cl`: the ΔTm worked out at 11.4 °C. The same measure, in the same setting: for `COc1cc2ncnc(Nc3cccc(O)c3)c2cc1OC` the value was 3.7 °C; for `CC(C)C(=O)N[C@@H]1CCN(C(=O)Nc2nc3c(s2)-c2nc(-c4ccccc4Cl)ncc2CC3)C1`, 0.38 °C; for `O=S(=O)(Nc1ccc(C(O)(C(F)(F)F)C(F)(F)F)cc1)c1cccs1`, -0.54 °C. On the same count and under the same terms, for `CCN(C(=O)c1cc(F)ccc1Oc1cncnc1N1CC2(CCN(C[C@H]3CC[C@H](NS(=O)(=O)CC)CC3)CC2)C1)C(C)C` the value was -0.47 °C. The same measure, in the same setting: the figure for `Cc1cccc(-c2nn3c(c2-c2ccnc4ccc(C(N)=O)cc24)CCC3)n1` is 3.04 °C; for `C[C@H](CCC(=O)O)[C@H]1CC[C@H]2[C@@H]3CC[C@@H]4C[C@H](O)CC[C@]4(C)[C@H]3C[C@H](O)[C@]12C` it is -0.7 °C. As to `CC[C@@H]1C(=O)N(C)c2cnc(Nc3ccc(C(=O)NC4CCN(C)CC4)cc3OC)nc2N1C1CCCC1`, the ΔTm was 0.02 °C.

The record behind these values is ChEMBL document CHEMBL5308504, “Tm Shift (DSF) assay results for EUbOPEN Chemogenomics Library” (2023).
